Experimental findings from ChEMBL document CHEMBL3988442, “University of Dundee, Small-Polar-MMV Screening Library” (2021) are described below.

The target in assay [1] is T1, Aspartate--tRNA(Asp/Asn) ligase (Mycobacterium tuberculosis (strain ATCC 25618 / H37Rv)) (UniProt P9WFW3). Also: in the data most compounds retested in dose-response had high values.
T1 sequence (whole entry): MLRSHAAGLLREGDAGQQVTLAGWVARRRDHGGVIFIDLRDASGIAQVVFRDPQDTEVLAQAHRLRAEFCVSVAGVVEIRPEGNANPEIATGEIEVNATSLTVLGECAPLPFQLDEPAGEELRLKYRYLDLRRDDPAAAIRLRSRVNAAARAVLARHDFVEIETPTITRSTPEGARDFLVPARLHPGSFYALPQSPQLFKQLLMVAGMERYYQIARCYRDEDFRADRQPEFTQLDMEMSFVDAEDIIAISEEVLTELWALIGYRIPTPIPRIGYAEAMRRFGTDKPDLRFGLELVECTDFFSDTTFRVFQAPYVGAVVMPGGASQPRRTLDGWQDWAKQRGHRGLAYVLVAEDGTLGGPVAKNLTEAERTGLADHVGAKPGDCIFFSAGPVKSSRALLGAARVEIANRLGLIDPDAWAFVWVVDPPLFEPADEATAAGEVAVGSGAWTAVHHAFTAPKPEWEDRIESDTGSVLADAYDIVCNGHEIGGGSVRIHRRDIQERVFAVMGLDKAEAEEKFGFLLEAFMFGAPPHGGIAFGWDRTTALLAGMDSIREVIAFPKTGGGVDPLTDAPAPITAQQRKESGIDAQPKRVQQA
Nature of the assay: Assay for Asp RNA synthetase-1 from Mycobacterium tuberculosis. The format is functional. Also on record: scale not given: direction of the effect not stated beside the values. The settings on record: 30 µM.

Assay [2] addresses Shiga toxin 2 (Escherichia coli O157:H7) (UniProt P09385+P09386). Description: E. coli 0.157:H7 Shiga Toxin SOP - stx2 screening assay. The class given is functional. Details: scale not given: direction of the effect not stated beside the values. The settings on record: 30 µM.

As for `O=C(c1ccccc1-n1cccn1)N1CCCN(c2cccnn2)CC1`, the Percent Effect turned out to be 0.98% in assay [1] and 33% in assay [2].
For `Cc1cc(-c2cnc(N3CCN(C)CC3)nc2-c2ccc(C)s2)on1`, the values for the Percent Effect in assay [1] and in assay [2] were -3.23% and -24.7%, respectively.
On to `O=C1CCC2(CCN(c3ncc(F)cn3)CC2)N1CCN1CCCC1`, for which the Percent Effect in assay [1] is 1.53%; in assay [2], -1.87%.
For the compound `O=C(NCCOc1ccc2c(c1)CCC2)N1CCS(=O)(=O)CC1`, the Percent Effect is -1.48% in assay [1] and -52.5% in assay [2].
Consider `CC1CCCCN1Cc1ccc(-c2ccccc2C(=O)O)cc1` (configuration not stated), for which the Percent Effect in assay [1] turned out to be 5.63%; in assay [2] it was 25%.
The matching figures for `CNC(=O)Nc1cc(-c2ccccc2C)nn1CCO`: 10.9% and -22%.
Regarding `CC(NC(=O)NCCCN(C)S(C)(=O)=O)c1ccncc1` (configuration not stated), the Percent Effect was -2.98% in assay [1] and -9.54% in assay [2].
The matching figures for `Cc1ccc(C(=O)NCCCNS(C)(=O)=O)c(=O)[nH]1`: -3.45% and -17.7%.
On the same counts, the results for `O=C1COC2(COCCN(Cc3ccsc3)C2)CN1c1ccc(F)cc1` (configuration not stated) are 2.55% and -4.46%.
For `O=c1cc(CN2CCCC(CCc3c(F)cccc3F)C2)[nH]c(=O)[nH]1` (configuration not stated), the Percent Effect in assay [1] is 3.07%; in assay [2], -12.7%.
The matching figures for `CCn1ncc2c1CCCC2NCc1cc(Cl)c(OC)c(OC)c1` (configuration not stated): -2.06% and 1.68%.
For `Cc1nc(C)n(CC2CCCN(Cc3nnc(-c4ccco4)o3)C2)n1` (configuration not stated), the Percent Effect in assay [1] was -2.25%; in assay [2], -19.8%.
On to `Cc1nc(NC(=O)CN2CCc3c(nc(C(C)C)n3C)C2)sc1C`, for which the values for the Percent Effect in assay [1] and in assay [2] were -4.32% and 5.46%, respectively.
For the compound `O=C(NCc1cccnc1)C1=NN(c2ccccc2)C(=O)CN1`, the Percent Effect in assay [1] is 14.8%; in assay [2], -1.16%.
The matching figures for `Cc1cc(C)c2cc(CNCC3CCCO3)c3nn(C)c(=O)n3c2c1` (configuration not stated): 1.03% and 3.55%.
On the same counts, the results for `CC(C)NC(=O)N1CCN(C(=O)N(C)C)CC2(CC(=O)N(C)C2)C1` (configuration not stated) are -7.76% and -39.2%.
The matching figures for `COc1ccc(C(O)CNc2c(C#N)c(=O)n(C)c(=O)n2C)cc1` (configuration not stated): -3.91% and -4.88%.
Turning to `CNc1cccc(C2CCCN(C(C)=O)C2)n1` (configuration not stated), the Percent Effect in assay [1] was determined as 7.52%; in assay [2], 23.2%.
As for `CC(NC(=O)NCCCc1n[nH]c(N)c1C#N)c1ccccc1` (configuration not stated), the values for the Percent Effect in assay [1] and in assay [2] were 1.03% and -17.6%, respectively.
On the same counts, the results for `O=C(CCO)N1CCOC2(CCCN(C(=O)c3ccco3)C2)C1` (configuration not stated) are -4.34% and -15.2%.
As to `CNCC(=O)N1CCCC(c2nccnc2Oc2cccc(F)c2)C1` (configuration not stated), the Percent Effect in assay [1] came to 1.72%; in assay [2], 4.34%.
On the same counts, the results for `CC1CCN(C(=O)CN(Cc2ccco2)C2CC2)CC1` are 0.548% and -5.22%.
Regarding `COc1ccc(C2CCCCCN2S(=O)(=O)N(C)C)cc1` (configuration not stated), the Percent Effect was -8.89% in assay [1] and -9.69% in assay [2].
With `Cc1cccc(-c2nc(C)nn2CC(=O)N(C)C2CC2)c1`, the Percent Effect in assay [1] was -4.28%; in assay [2], 6.5%.
The matching figures for `Cc1cc(C)c(CNC(=O)NCC2CCCO2)c(=O)[nH]1` (configuration not stated): -3.97% and 24.8%.
The matching figures for `COc1cccc(CN2CCCCCC2c2cccc(C)c2)c1O` (configuration not stated): -0.481% and -68.7%.
The matching figures for `CN1N=C(C(=O)NCc2ccc3c(c2)CCCN3C)CCC1=O`: -4.96% and -42.9%.
Consider `c1ccc(OC2CCCC2)c(CNC2CCc3ncnn3C2)c1` (configuration not stated), for which the figures for the Percent Effect in assay [1] and in assay [2] were -1.83% and 9.47%, respectively.
For `CN(C)C(=O)C1CCCN1CCCNC(=O)c1ccccc1F` (configuration not stated), the Percent Effect is 7.07% in assay [1] and -18.5% in assay [2].
Take `COc1cccc(CCNC(=O)CN2CCN(C)CC2C)c1` (configuration not stated): the Percent Effect was 0.495% in assay [1] and 20% in assay [2].
On the same counts, the results for `CN(CC1CC1)c1ccc2ccc(C(=O)NCCN3CCOCC3)cn12` are -0.228% and -88.6%.
In the case of `O=C(NC1CC1)[C@H]1C[C@@H]2CCN(CCc3ccccc3)C[C@H]2O1`, the values for the Percent Effect in assay [1] and in assay [2] were 3.49% and -10.6%, respectively.
Take `OCC1CCCN1c1cc(NCc2ccc(Cl)s2)ncn1` (configuration not stated): the figures for the Percent Effect in assay [1] and in assay [2] were 0.451% and -31.6%, respectively.
`CC(C)CCN1CN=C(NS(=O)(=O)c2ccc(F)cc2)NC1`: the Percent Effect in assay [1] is -1.13%; in assay [2] it was -27.2%.
The matching figures for `COc1cccc2cc(CNCc3ccnc(N4CCOCC4)c3)oc12`: -2.91% and 26.8%.
On the same counts, the results for `CN(C)S(=O)(=O)N1CCC(Oc2cnccn2)CC1` are -9.05% and -9.23%.
On the same counts, the results for `CC(NC(=O)NCCCn1cncn1)c1ccc2c(c1)OCCO2` (configuration not stated) are 0.175% and 17.4%.
With `Cc1ccc(C(=O)N2CCCC2c2nnc3n2CCCCC3)o1` (configuration not stated), the Percent Effect in assay [1] was -0.223%; in assay [2] it was -7.29%.
Take `Cc1cccc(C(=O)N2CCCN(Cc3cnn(C)c3)CC2)n1`: the Percent Effect was -3.08% in assay [1] and -31.1% in assay [2].
Turning to `COc1ccc(CNCc2c(C)nn(C)c2N2CCOCC2)cc1`, the Percent Effect in assay [1] was -0.115%; in assay [2], 14.4%.
Take `O=C(C1SCCc2sccc21)N1CCN(CCO)CC1` (configuration not stated): the Percent Effect in assay [1] was -0.774%; in assay [2], 24.8%.
Consider `O=C(CCc1cccs1)N1CCCCC1Cn1cccn1` (configuration not stated), for which the values for the Percent Effect in assay [1] and in assay [2] were -2.77% and 1.06%, respectively.
On the same counts, the results for `Cc1cccc(N2CCN(CCCNC(=O)c3nccn3C)CC2)c1` are -3.22% and -11.1%.
As to `Cc1cnn(CC2CCCN2C(=O)c2nccc3ccccc23)c1` (configuration not stated), the figures for the Percent Effect in assay [1] and in assay [2] were 3.06% and 28%, respectively.
On the same counts, the results for `NC(=O)c1ccc(S(=O)(=O)NC2CCN(Cc3ccccc3)C2=O)cc1` (configuration not stated) are -5.17% and 5.52%.
On the same counts, the results for `CNC(=O)N1CC[C@@H]2CN(Cc3cccnc3)S(=O)(=O)[C@@H]2CC1` are 1.91% and -0.136%.
`CCOCC(=O)N1CCC(Oc2ccc(Cl)cn2)CC1`: the Percent Effect in assay [1] was -2.08%; in assay [2], -2.19%.
The matching figures for `Cc1ccoc1C(=O)N1C[C@H]2CCC[C@@]2(COCc2ccncc2)C1`: 6.22% and -14.5%.
On the same counts, the results for `Cc1nc(CN2CC3(CCN(c4ncc(F)cn4)C3)CC2=O)cs1` (configuration not stated) are 3.16% and -4.09%.
Consider `c1csc(-c2nc(CNC3CCc4ncnn4C3)cs2)c1` (configuration not stated), for which the Percent Effect in assay [1] was -3.43%; in assay [2], -12.9%.
With `O=C(c1cc(C2CC2)on1)N1CC[C@]2(C[C@H](Oc3cccnc3)CO2)C1`, the Percent Effect in assay [1] came to 6.67%; in assay [2] it was 7.42%.
